# Measurements as given in publication PMC7862700, “An all-to-all approach to the identification of sequence-specific readers for epigenetic DNA modifications on cytosine”.
# Experiments:
# Assay in all cases: DAPPL (digital affinity profiling via proximity ligation, sequencing); 10 mM Tris-HCl pH 7.5, 50 mM NaCl, 1 mM DTT, 4% glycerol, room temperature, 30 min; GST-TFs on glutathione beads, 16-mer random dsDNA library, 0.1% formaldehyde crosslink after washing; high values mean tight binding
# Settings in all cases: protein: recombinant; tags: N-terminal GST; dsDNA, one strand shown
# [1] = target: T1, SPIC (Homo sapiens, UniProt Q8N5J4 1-248)
# T1 sequence: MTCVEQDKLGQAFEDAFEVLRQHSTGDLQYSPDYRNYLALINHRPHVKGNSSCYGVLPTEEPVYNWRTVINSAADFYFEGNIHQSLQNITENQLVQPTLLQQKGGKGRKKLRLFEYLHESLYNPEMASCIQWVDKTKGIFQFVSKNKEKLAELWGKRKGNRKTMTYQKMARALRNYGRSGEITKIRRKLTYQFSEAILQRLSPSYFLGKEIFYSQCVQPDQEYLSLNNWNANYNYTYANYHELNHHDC
# Procedure, shortened: (§1)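 Pools were built from human transcription factors expressed in yeast as GST fusions, captured on glutathione beads and DNA-barcoded, along with a tag-only sample. Incubation with 200 nmole of a 16-mer random double-stranded DNA library lasted 30 min at room temperature in Tris/NaCl/DTT/glycerol buffer, and was followed by washing, 0.1% formaldehyde crosslinking, proximity ligation, PCR amplification and Illumina NextSeq500 sequencing. Binding signal is the quotient of each hexamer's read frequency for a factor and its frequency for the tag-only sample.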
# [2] = target: ELF4 (Homo sapiens, UniProt Q99607 1-663)
# ELF4, sequence (Q99607 whole entry): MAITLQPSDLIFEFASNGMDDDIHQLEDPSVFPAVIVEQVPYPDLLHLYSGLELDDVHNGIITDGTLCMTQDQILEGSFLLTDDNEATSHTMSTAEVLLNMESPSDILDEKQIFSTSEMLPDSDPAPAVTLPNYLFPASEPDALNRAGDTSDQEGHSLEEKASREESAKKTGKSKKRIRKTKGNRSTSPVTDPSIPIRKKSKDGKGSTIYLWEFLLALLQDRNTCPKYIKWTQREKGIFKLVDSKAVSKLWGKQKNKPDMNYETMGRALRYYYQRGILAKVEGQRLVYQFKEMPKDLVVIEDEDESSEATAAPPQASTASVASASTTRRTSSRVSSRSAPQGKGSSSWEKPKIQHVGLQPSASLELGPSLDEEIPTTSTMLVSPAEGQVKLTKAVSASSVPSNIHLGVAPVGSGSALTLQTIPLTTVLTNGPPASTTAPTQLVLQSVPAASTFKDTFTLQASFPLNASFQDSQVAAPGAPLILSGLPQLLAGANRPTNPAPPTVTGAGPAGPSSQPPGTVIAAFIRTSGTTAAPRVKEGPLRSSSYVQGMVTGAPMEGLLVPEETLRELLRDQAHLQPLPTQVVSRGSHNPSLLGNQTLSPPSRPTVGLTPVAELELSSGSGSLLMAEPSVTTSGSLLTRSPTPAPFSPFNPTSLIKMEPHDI
# Procedure, shortened: as §1
# [3] = target: T2, ERF (Homo sapiens, UniProt P50548 1-548)
# T2 sequence: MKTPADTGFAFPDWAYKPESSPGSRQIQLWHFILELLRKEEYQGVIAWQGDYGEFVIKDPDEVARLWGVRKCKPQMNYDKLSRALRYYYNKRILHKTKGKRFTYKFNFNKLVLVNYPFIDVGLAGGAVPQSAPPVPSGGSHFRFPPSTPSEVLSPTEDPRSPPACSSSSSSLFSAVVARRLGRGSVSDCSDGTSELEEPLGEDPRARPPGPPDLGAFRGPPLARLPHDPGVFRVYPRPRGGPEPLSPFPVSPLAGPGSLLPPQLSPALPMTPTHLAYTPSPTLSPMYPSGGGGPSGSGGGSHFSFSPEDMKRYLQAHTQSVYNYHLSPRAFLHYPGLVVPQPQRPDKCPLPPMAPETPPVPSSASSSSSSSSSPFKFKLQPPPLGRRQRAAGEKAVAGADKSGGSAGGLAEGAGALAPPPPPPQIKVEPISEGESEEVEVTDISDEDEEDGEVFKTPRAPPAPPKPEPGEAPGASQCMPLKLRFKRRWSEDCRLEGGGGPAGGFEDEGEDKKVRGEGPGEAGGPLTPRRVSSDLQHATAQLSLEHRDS
# Procedure, shortened: as §1
# [4] = target: T3, GABPA (Homo sapiens, UniProt Q06546 1-454)
# T3 sequence: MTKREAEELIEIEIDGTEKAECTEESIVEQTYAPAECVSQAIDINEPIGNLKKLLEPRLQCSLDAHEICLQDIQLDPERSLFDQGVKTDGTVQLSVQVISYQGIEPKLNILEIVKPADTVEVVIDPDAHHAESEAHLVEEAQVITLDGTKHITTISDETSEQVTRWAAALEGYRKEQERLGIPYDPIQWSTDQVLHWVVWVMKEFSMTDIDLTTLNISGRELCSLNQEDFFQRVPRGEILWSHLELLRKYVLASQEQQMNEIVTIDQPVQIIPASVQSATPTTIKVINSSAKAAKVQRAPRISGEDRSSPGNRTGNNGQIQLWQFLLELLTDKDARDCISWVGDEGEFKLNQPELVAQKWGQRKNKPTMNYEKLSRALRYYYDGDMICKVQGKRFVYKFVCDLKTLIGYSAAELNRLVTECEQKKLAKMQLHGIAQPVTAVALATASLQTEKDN
# Procedure, shortened: as §1
# [5] = target: ELF1 (Homo sapiens, UniProt P32519 1-619)
# ELF1, sequence (P32519 whole entry): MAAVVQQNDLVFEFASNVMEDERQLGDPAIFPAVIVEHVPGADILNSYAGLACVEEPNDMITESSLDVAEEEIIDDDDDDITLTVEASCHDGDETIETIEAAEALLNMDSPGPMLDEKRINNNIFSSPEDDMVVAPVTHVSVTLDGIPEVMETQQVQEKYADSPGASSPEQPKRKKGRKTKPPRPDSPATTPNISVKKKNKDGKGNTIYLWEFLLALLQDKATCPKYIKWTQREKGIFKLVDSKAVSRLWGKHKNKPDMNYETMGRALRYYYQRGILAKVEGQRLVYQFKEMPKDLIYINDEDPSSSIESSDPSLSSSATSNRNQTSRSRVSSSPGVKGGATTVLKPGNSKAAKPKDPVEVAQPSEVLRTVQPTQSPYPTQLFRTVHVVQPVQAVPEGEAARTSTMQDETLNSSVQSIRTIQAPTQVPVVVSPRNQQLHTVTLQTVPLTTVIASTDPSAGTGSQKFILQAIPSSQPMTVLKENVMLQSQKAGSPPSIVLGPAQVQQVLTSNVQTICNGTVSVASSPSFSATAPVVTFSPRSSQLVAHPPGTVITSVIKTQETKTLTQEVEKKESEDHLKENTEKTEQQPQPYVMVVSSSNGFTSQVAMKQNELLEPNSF
# Procedure, shortened: as §1
# [6] = target: T4, EHF (Homo sapiens, UniProt Q9NZC4 1-300)
# T4 sequence: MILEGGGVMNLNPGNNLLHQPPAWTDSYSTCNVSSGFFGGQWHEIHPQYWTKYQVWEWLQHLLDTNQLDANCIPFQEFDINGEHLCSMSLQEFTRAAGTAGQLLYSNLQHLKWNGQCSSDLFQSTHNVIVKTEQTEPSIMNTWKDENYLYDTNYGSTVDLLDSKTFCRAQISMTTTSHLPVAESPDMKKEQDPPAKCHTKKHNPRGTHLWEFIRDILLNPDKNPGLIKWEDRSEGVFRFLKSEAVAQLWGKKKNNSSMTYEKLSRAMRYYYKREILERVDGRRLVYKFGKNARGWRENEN
# Procedure, shortened: as §1
# [7] = target: SPIB (Homo sapiens, UniProt Q01892 1-262)
# SPIB, sequence (Q01892 whole entry): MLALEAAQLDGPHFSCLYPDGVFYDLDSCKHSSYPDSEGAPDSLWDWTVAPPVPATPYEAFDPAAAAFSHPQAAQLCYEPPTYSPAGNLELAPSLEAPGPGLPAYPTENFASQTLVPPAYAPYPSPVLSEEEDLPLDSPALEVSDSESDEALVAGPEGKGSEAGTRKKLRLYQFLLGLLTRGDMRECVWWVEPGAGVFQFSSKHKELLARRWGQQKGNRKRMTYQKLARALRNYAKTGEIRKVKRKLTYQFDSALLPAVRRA
# Procedure, shortened: as §1
# [8] = target: T5, ETV2 (Homo sapiens, UniProt O00321 1-342)
# T5 sequence: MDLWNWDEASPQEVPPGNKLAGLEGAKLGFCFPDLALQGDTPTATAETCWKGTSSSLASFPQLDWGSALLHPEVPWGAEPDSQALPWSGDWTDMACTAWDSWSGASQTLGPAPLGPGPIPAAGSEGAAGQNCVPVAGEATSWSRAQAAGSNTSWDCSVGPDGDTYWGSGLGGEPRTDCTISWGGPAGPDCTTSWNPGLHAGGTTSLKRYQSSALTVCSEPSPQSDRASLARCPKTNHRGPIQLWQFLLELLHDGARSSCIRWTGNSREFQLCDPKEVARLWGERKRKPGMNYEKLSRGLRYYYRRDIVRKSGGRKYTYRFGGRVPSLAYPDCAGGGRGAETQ
# Procedure, shortened: as §1
# [9] = target: T6, ELF3 (Homo sapiens, UniProt P78545 1-371)
# T6 sequence: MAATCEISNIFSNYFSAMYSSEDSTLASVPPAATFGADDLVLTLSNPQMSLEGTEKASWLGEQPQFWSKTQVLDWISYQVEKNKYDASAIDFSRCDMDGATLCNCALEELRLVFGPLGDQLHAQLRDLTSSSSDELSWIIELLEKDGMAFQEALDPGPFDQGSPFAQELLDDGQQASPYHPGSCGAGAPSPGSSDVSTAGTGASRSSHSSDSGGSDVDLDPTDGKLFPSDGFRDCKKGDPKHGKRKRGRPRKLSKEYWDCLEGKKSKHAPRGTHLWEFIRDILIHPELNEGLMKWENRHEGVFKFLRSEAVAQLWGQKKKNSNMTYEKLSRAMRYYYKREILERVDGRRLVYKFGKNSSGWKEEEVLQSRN
# Procedure, shortened: as §1
# [10] = target: ETV1 (Homo sapiens, UniProt P50549 1-477)
# ETV1, sequence (P50549 whole entry): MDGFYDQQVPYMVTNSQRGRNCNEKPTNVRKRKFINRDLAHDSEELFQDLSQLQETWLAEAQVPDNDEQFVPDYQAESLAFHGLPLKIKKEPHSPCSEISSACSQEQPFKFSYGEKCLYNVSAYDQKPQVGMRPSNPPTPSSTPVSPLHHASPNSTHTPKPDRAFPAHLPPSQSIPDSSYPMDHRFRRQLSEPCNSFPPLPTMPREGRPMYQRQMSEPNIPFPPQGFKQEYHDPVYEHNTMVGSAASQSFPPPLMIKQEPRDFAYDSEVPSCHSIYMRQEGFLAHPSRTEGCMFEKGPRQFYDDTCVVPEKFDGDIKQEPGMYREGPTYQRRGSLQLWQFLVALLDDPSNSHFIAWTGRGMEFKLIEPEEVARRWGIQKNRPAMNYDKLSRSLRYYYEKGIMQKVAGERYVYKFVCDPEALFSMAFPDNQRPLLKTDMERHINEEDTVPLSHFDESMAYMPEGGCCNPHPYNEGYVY
# Procedure, shortened: as §1
# [11] = target: T7, ETV3L (Homo sapiens, UniProt Q6ZN32 1-361)
# T7 sequence: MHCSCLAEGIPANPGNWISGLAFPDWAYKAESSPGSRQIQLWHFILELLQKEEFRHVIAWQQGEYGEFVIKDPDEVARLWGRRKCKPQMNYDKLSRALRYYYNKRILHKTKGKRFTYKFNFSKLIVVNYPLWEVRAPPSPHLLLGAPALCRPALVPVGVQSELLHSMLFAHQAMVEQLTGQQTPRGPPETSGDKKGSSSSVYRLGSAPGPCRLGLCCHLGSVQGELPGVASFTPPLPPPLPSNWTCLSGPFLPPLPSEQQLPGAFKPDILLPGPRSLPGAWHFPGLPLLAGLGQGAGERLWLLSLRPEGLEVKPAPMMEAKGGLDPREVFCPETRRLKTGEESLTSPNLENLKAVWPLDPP
# Procedure, shortened: as §1
# [12] = target: T8, ETS2 (Homo sapiens, UniProt P15036 1-469)
# T8 sequence: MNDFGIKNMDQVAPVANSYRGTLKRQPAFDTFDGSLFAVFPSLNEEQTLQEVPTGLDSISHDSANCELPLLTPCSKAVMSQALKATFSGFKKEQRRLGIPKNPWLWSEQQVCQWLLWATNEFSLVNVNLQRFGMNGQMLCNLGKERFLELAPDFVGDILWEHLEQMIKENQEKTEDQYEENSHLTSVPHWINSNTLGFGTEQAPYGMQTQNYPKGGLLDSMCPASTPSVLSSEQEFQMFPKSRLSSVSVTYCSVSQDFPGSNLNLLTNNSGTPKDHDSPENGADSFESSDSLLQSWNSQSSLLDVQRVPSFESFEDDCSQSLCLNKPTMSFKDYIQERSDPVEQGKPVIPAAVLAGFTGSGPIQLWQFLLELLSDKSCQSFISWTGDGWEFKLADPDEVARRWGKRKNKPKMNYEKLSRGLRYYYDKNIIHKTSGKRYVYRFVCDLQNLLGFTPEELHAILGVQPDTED
# Procedure, shortened: as §1
# [13] = target: T9, ETV3 (Homo sapiens, UniProt P41162-2 1-143)
# T9 sequence: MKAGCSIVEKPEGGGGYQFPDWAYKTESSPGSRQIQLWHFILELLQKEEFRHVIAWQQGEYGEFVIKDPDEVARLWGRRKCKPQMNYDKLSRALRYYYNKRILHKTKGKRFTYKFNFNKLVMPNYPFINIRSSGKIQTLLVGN
# Procedure, shortened: as §1
# [14] = target: T10, ELK4 (Homo sapiens, UniProt P28324-2 1-405)
# T10 sequence: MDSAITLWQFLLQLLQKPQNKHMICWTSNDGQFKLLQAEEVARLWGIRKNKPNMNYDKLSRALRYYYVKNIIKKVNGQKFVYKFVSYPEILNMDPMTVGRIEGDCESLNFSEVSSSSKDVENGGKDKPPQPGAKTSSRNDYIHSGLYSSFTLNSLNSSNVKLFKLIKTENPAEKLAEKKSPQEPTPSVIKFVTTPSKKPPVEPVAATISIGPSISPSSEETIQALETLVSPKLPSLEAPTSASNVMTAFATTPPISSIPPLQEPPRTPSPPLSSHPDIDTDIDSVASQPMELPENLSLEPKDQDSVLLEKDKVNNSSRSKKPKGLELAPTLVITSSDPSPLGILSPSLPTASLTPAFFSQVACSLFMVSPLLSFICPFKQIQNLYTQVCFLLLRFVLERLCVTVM
# Procedure, shortened: as §1
sequence,measurement,setting,value
GGCACC,binding signal,[1],"1.03 fold enrichment (6-mer frequency, TF over GST control)"
ATTGTG,binding signal,[1],"1.07 fold enrichment (6-mer frequency, TF over GST control)"
same,binding signal,[2],"1 fold enrichment (6-mer frequency, TF over GST control)"
same,binding signal,[3],"1.06 fold enrichment (6-mer frequency, TF over GST control)"
CTGGGG,binding signal,[1],"1 fold enrichment (6-mer frequency, TF over GST control)"
CAGCTC,binding signal,[4],"1.01 fold enrichment (6-mer frequency, TF over GST control)"
same,binding signal,[5],"1.06 fold enrichment (6-mer frequency, TF over GST control)"
same,binding signal,[6],"1.01 fold enrichment (6-mer frequency, TF over GST control)"
same,binding signal,[7],"1.01 fold enrichment (6-mer frequency, TF over GST control)"
same,binding signal,[1],"1.06 fold enrichment (6-mer frequency, TF over GST control)"
same,binding signal,[2],"1.05 fold enrichment (6-mer frequency, TF over GST control)"
same,binding signal,[8],"1.02 fold enrichment (6-mer frequency, TF over GST control)"
same,binding signal,[9],"1.04 fold enrichment (6-mer frequency, TF over GST control)"
same,binding signal,[10],"1.08 fold enrichment (6-mer frequency, TF over GST control)"
same,binding signal,[3],"1.05 fold enrichment (6-mer frequency, TF over GST control)"
same,binding signal,[11],"1.11 fold enrichment (6-mer frequency, TF over GST control)"
same,binding signal,[12],"1.06 fold enrichment (6-mer frequency, TF over GST control)"
same,binding signal,[13],"1 fold enrichment (6-mer frequency, TF over GST control)"
AGACTC,binding signal,[1],"1.06 fold enrichment (6-mer frequency, TF over GST control)"
TGTCAG,binding signal,[1],"1 fold enrichment (6-mer frequency, TF over GST control)"
same,binding signal,[14],"1.02 fold enrichment (6-mer frequency, TF over GST control)"
